An excerpt weighted towards active compounds, which were near 2.3% of everything screened.
Pf Dd2 growth = P. falciparum Dd2 growth inhibitors, primary screen, SYBR Green fluorescence, single dose replicates | activity change, % at 10 µM | AID 1159554, 2015 | 2.3% of 94,000 active | 72 h; stronger effect = lower value; in the data active = activity change below about -80%; inconclusive = no clear call, values can overlap the other calls
C diff growth = C. difficile growth inhibitors, primary screen, HTS | growth activity, negative = inhibition, % at 16 µg/mL (by protocol) | 0.25% of 86,000 active | AID 1259249, 2017 | Clostridium difficile clinical isolate growth, OD600, 24 h; stronger effect = lower value;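 active = mean growth activity at or below -80% and every replicate also at or below -80%; inconclusive = mean at or below -80% but some replicate above -80%; inactive = mean growth activity above -80%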;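 also: 0% = DMSO wells and -100% = levofloxacin 16 µg/mL wells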
* = called active by the depositor; ? = inconclusive; . = no result given; ! = not confirmed by another sample.

SMILES	Pf Dd2 growth	C diff growth
CCCN(C)C[C@@H]1OCCCC[C@@H](C)Oc2ccc(NS(=O)(=O)c3ccc(C)cc3)cc2C(=O)N([C@H](C)CO)C[C@H]1C	-88.6*	6.0
C[C@@H]1CCCCO[C@H](CN(C)S(=O)(=O)c2ccc(Cl)cc2)[C@@H](C)CN([C@H](C)CO)C(=O)c2cc(NC(=O)C3CCCCC3)ccc2O1	-57.9	0.3
C[C@@H]1CN([C@H](C)CO)C(=O)c2cccc(NC(=O)CCCCCC(=O)Nc3ccccc3N)c2O[C@H]1CN(C)S(=O)(=O)c1ccc(Cl)cc1	-80.0	-5.8
CS(=O)(=O)N1[C@@H]2c3ccc(-c4cccc(F)c4)c(=O)n3C[C@H]1[C@H](CO)[C@H]2C(=O)N1CCCCC1	.	7.7
COc1ccc(S(=O)(=O)Nc2ccc3c(c2)CC(=O)N([C@@H](C)CO)C[C@@H](C)[C@H](CN(C)Cc2ccc(Oc4ccccc4)cc2)O3)cc1	?	69.7
C[C@@H]1CN([C@H](C)CO)C(=O)c2cccc(NC(=O)Nc3ccccc3)c2O[C@H]1CN(C)C(=O)Nc1ccc2c(c1)OCO2	-47.4	-6.6
C[C@@H]1CN([C@@H](C)CO)S(=O)(=O)c2ccc(C#CC3CC3)cc2O[C@H]1CN(C)C(=O)c1ccccn1	-28.6	-3.9
C[C@@H]1CN([C@H](C)CO)C(=O)c2cccc(NC(=O)c3cnccn3)c2O[C@@H]1CN(C)C(=O)Nc1ccc(C(F)(F)F)cc1	-34.1	-1.2
COc1ccc(-c2cnc3c(c2)C(=O)N([C@H](C)CO)C[C@H](C)[C@H](CN(C)Cc2cccc(C(F)(F)F)c2)O3)cc1	-34.9	12.4
COc1cccc(NC(=O)N2[C@H](CO)[C@@H](c3ccccc3)[C@H]2CNC(C)C)c1	-73.6	-4.8
C[C@H]1CN([C@@H](C)CO)C(=O)c2cccc(NC(=O)c3cnccn3)c2O[C@@H]1CN(C)Cc1ccc(C(=O)O)cc1	-14.2	-3.2
C[C@H]1CCCCO[C@H](CN(C)S(=O)(=O)c2ccc(Cl)cc2)[C@@H](C)CN([C@@H](C)CO)C(=O)c2cc(NS(=O)(=O)c3ccccc3)ccc2O1	-89.7*	0.2
O=C(Nc1cccc(Cl)c1)N1[C@@H]2CNC[C@H]1C2c1ccc(/C=C/c2ccccc2)cc1 (stereo partly specified)	-67.6	-94.7*!
C[C@@H]1CN([C@@H](C)CO)C(=O)c2cc(NC(=O)CCC(F)(F)F)ccc2O[C@@H](C)CCCCO[C@@H]1CN(C)S(=O)(=O)c1ccc(Cl)cc1	-85.6*	-7.4
Cc1ccc(S(=O)(=O)N(C)C[C@H]2OCCCC[C@H](C)Oc3ccc(NC(=O)Nc4ccc(F)cc4)cc3C(=O)N([C@@H](C)CO)C[C@H]2C)cc1	-82.1*	.
C[C@@H]1CN([C@@H](C)CO)C(=O)c2cccc(NC(=O)CCCCCC(=O)Nc3ccccc3N)c2O[C@@H]1CN(C)Cc1ccc2c(c1)OCO2	-88.8*	-3.5
CCCNC(=O)N1[C@H](C#N)[C@H](c2ccc(-c3ccccc3F)cc2)[C@@H]1CO	-86.8*	17.9
CCc1nc(N2[C@H](CO)[C@@H](c3ccccc3-c3ccccc3F)[C@@H]2C#N)sc1C	17.1	3.0
C[C@H]1CCCCO[C@H](CN(C)C(=O)Nc2ccc3c(c2)OCO3)[C@@H](C)CN([C@@H](C)CO)C(=O)c2cc(NC(=O)Cc3ccccc3)ccc2O1	?	-1.2
C[C@H](CO)N1C[C@H](C)[C@H](CN(C)S(=O)(=O)c2ccc(Cl)cc2)OCc2ccccc2-c2ccccc2C1=O	-84.7*	0.8
Cc1ccc(S(=O)(=O)Nc2ccc3c(c2)CC(=O)N([C@H](C)CO)C[C@@H](C)[C@@H](CN(C)Cc2ccc(C(=O)Nc4ccccc4N)cc2)O3)cc1	-85.9*	1.8
CN(C[C@H]1N[C@H](CO)[C@H]1c1ccc(C2=CCCC2)cc1)S(C)(=O)=O	-7.9	-0.9
COc1ccc(S(=O)(=O)N(C)C[C@H]2OCCCC[C@@H](C)Oc3ccc(N(C)C)cc3C(=O)N([C@H](C)CO)C[C@@H]2C)cc1	-83.2*!	-2.1
C[C@@H]1CN([C@@H](C)CO)C(=O)c2cccc(NC(=O)c3cnccn3)c2O[C@H]1CN(C)Cc1ccc(C(=O)Nc2ccccc2N)cc1	-92.8*	5.7
COc1ccccc1-c1ccc([C@H]2[C@@H](C#N)N(C(=O)C3CC3)[C@@H]2CO)cc1	9.2	7.6
SMILES	Pf Dd2 growth	C diff growth
COc1ccc2c3c([nH]c2c1)[C@H](CO)N(Cc1cc(F)ccc1F)CC31CN(C(=O)CN(C)C)C1	?	-2.8
CC(C)NC(=O)N1[C@H](CO)[C@@H](c2ccccc2)C12CN(C(=O)Cc1cccnc1)C2	11.0	1.8
C[C@@H]1CN([C@H](C)CO)C(=O)c2cccc(NC(=O)CCCCCC(=O)Nc3ccccc3N)c2O[C@@H]1CN(C)S(=O)(=O)c1ccc(F)cc1	-80.0	-0.9
COc1ccccc1-c1ccc2c(c1)O[C@H](CN(C)C(=O)Nc1cccc(F)c1)[C@@H](C)CN([C@@H](C)CO)S2(=O)=O	-48.6	9.3
C[C@@H]1CCCCO[C@@H](CN(C)C(=O)Nc2ccc(C(F)(F)F)cc2)[C@H](C)CN([C@@H](C)CO)C(=O)c2cc(NC(=O)Nc3ccc(C(F)(F)F)cc3)ccc2O1	8.2	17.7
C[C@@H]1CCCCO[C@H](CN(C)C(=O)Nc2ccc(C(F)(F)F)cc2)[C@@H](C)CN([C@@H](C)CO)C(=O)c2cc(NC(=O)c3ccccc3)ccc2O1	-83.0*	7.2
O=C(NCC[C@@H]1CC[C@H](NS(=O)(=O)c2cccc(F)c2)[C@@H](CO)O1)C1CCOCC1	.	6.1
CN(C)C(=O)c1ccc(-c2cccc(-c3nc(C(=O)NC4CCCC4)cc4c3[C@@H](CCO)N([S@](=O)C(C)(C)C)C4)c2)cc1	-74.3	.
C[C@H](CO)N1C[C@H](C)[C@H](CN(C)Cc2ccc(C(=O)Nc3ccccc3N)cc2)Oc2c(NC(=O)c3cnccn3)cccc2C1=O	-86.0*	4.9
COc1ccc(S(=O)(=O)Nc2ccc3c(c2)C(=O)N([C@@H](C)CO)C[C@H](C)[C@@H](CN(C)C(=O)Nc2ccc(C(F)(F)F)cc2)OCCCC[C@@H](C)O3)cc1	-83.7*	-6.1
COc1ccc(S(=O)(=O)Nc2ccc3c(c2)C(=O)N([C@@H](C)CO)C[C@@H](C)[C@@H](CN(C)C(=O)Nc2ccc(C(F)(F)F)cc2)OCCCC[C@H](C)O3)cc1	-86.5*	8.9
COc1ccc(NC(=O)N(C)C[C@@H]2Oc3ccc(NC(=O)CCCCCC(=O)Nc4ccccc4N)cc3C(=O)N([C@H](C)CO)C[C@H]2C)cc1	19.9	3.6
COCC(=O)N1CCC2(CC1)CN(Cc1cc(F)ccc1F)[C@@H](CO)c1[nH]c3cc(OC)ccc3c12	-53.5	.
COc1ccccc1-c1cccc(-c2nc(C(=O)Nc3nccs3)cc3c2[C@@H](CCO)N(C(C)=O)C3)c1	-68.9	5.3
